Source: PubChem BioAssay AID1159580 (chemical genetic matrix, 2015)
Values joined by “and” are separate entries in the source; they are usually repeats but may differ in a detail not shown here. Identical values can stand only once. In all, about 5,500 compounds went through this assay and about 2,000 (36%) were called active. Roughly 18% stayed inconclusive and do not appear here. Cut-off read from the data, not from the text of the source: active = normalized growth mostly below about 0.91 (no sharp cut-off); inconclusive = no clear call, values can overlap the other calls; inactive = mostly above about 0.92. The list shows a part of the results.

Assay: chemical genetic growth profiling, strain panel (AID 1159580);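 note: tested at 20 µM; growth read once vehicle control cultures reached saturation at 30 °C; 1 = growth at the plate median or of vehicle wells; lower values mean less growth of the strain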
Settings: S. cerevisiae deletion strains, growth OD

Measured: normalized growth

CC(=O)OCC1=C(C(=O)O)N2C(=O)[C@@H](NC(=O)CSc3ccncc3)[C@H]2SC1
inactive: locus YAL013W, strain DEP1, stronger effect = lower value 0.988 | locus YAL021C, strain ccr4, stronger effect = lower value 1.02 | locus YAL026C, strain drs2, stronger effect = lower value 1.02 | locus YAL030W, strain snc1, stronger effect = lower value 1 | locus YBL061C, strain skt5, stronger effect = lower value 1.04 | locus YBR009C, strain hhf1, stronger effect = lower value 1.01 | locus YBR021W, strain FUR4, stronger effect = lower value 1.02 | locus YBR023C, strain chs3, stronger effect = lower value 1.04 | locus YBR171W, strain sec66, stronger effect = lower value 1.02 | locus YBR229C, strain ROT2, stronger effect = lower value 0.95 | locus YBR231C, strain swc5, stronger effect = lower value 1.04 | locus YBR279W, strain paf1, stronger effect = lower value 1.03 | locus YCL011C, strain gbp2, stronger effect = lower value 1.01 | locus YCL016C, strain dcc1, stronger effect = lower value 1.02 | locus YCL029C, strain bik1, stronger effect = lower value 1 | locus YCL061C, strain MRC1, stronger effect = lower value 1.01 | locus YCL069W, strain vba3, stronger effect = lower value 1.02 | locus YCR088W, strain abp1, stronger effect = lower value 1.02 | locus YDL005C, strain med2, stronger effect = lower value 1.02 | locus YDL035C, strain GPR1, stronger effect = lower value 0.959 | locus YDL040C, strain nat1, stronger effect = lower value 1.02 | locus YDL074C, strain BRE1, stronger effect = lower value 1 | locus YDL101C, strain DUN1, stronger effect = lower value 0.988 | locus YDL185W, strain tfp1, stronger effect = lower value 0.966 | locus YDL192W, strain arf1, stronger effect = lower value 0.984 | locus YDR001C, strain nth1, stronger effect = lower value 1.02 | locus YDR069C, strain doa4, stronger effect = lower value 1.04 | locus YDR101C, strain arx1, stronger effect = lower value 0.976 | locus YDR137W, strain rgp1, stronger effect = lower value 1 | locus YDR159W, strain sac3, stronger effect = lower value 1.03 | locus YDR162C, strain NBP2, stronger effect = lower value 0.946 | locus YDR195W, strain ref2 1.03 | locus YDR297W, strain sur2, stronger effect = lower value 1.02 | locus YDR318W, strain mcm21, stronger effect = lower value 0.99 | locus YDR334W, strain swr1, stronger effect = lower value 1.01 | locus YDR335W, strain msn5, stronger effect = lower value 1.03 | locus YDR388W, stronger effect = lower value 0.988 | locus YDR392W, strain spt3, stronger effect = lower value 0.957 | locus YDR502C, strain sam2, stronger effect = lower value 0.998 | locus YEL003W, strain gim4, stronger effect = lower value 1.03 | locus YEL037C, strain rad23, stronger effect = lower value 1 | locus YEL061C, strain CIN8 (second series), stronger effect = lower value 1.05 | locus YEL061C, strain CIN8, stronger effect = lower value 0.99 | locus YER015W, strain faa2, stronger effect = lower value 1.01 | locus YER016W, strain bim1, stronger effect = lower value 1.03 | locus YER110C, stronger effect = lower value 0.991 | locus YER111C, strain swi4, stronger effect = lower value 0.997 | locus YER155C, strain BEM2 (second series), stronger effect = lower value 0.992 | locus YER155C, strain BEM2, stronger effect = lower value 0.994 | locus YER167W, strain BCK2, stronger effect = lower value 0.995 | locus YFR010W, strain ubp6, stronger effect = lower value 1.02 | locus YGL078C, strain dbp3, stronger effect = lower value 0.995 | locus YGL086W, strain mad1, stronger effect = lower value 0.981 | locus YGL167C, strain pmr1, stronger effect = lower value 1.03 | locus YGL173C, strain kem1, stronger effect = lower value 1.03 | locus YGL227W, strain vid30, stronger effect = lower value 1.01 | locus YGL240W, strain doc1, stronger effect = lower value 1.03 | locus YGL248W, strain PDE1, stronger effect = lower value 1.01 | locus YGL253W, strain hxk2, stronger effect = lower value 1.02 | locus YGR078C, strain PAC10, stronger effect = lower value 0.989 | locus YGR135W, strain pre9, stronger effect = lower value 1.04 | locus YGR252W, strain gcn5, stronger effect = lower value 1.02 | locus YHR013C, strain ard1, stronger effect = lower value 1.03 | locus YHR027C, strain rpn1, stronger effect = lower value 1.02 | locus YHR030C, strain SLT2, stronger effect = lower value 0.983 and 0.995 | locus YHR079C, strain IRE1 (second series), stronger effect = lower value 0.997 | locus YHR079C, strain IRE1, stronger effect = lower value 1.01 | locus YHR094C, strain hxt1, stronger effect = lower value 0.991 | locus YHR129C, strain ARP1, stronger effect = lower value 0.984 | locus YHR142W, strain chs7, stronger effect = lower value 1.03 | locus YHR200W, strain rpn10, stronger effect = lower value 0.984 | locus YIL066C, strain RNR3, stronger effect = lower value 0.969 | locus YIL073C, strain SPO22, stronger effect = lower value 1.03 | locus YIL125W, strain kgd1, stronger effect = lower value 0.984 | locus YIR030C, strain dcg1, stronger effect = lower value 0.993 | locus YJL092W, strain hpr5, stronger effect = lower value 1.02 | locus YJL095W, strain BCK1 (second series), stronger effect = lower value 1.02 | locus YJL095W, strain BCK1, stronger effect = lower value 1.05 and 0.991 | locus YJL115W, strain asf1, stronger effect = lower value 1.03 | locus YJL129C, strain trk1, stronger effect = lower value 1.01 | locus YJL134W, strain LCB3, stronger effect = lower value 0.991 | locus YJL154C, strain vps35, stronger effect = lower value 1.02 | locus YJL164C, strain tpk1, stronger effect = lower value 1.01 | locus YJL166W, strain qcr8, stronger effect = lower value 1.03 | locus YJL168C, strain set2, stronger effect = lower value 0.99 | locus YJL187C, strain SWE1 (second series), stronger effect = lower value 1 | locus YJL187C, strain SWE1, stronger effect = lower value 1.02
